Screening results from PubChem.
Sfp inh: blocks B. subtilis Sfp PPTase activity. Biochemical Sfp PPTase activity, qHTS. 3.5% of 310,000 active. Q9F4F7. AID 1490. Potency, µM, without a hit: largest response in the series, negative = inhibition, actives largely listed as inhibitors;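 also: the enzyme is Sfp with the accession as filed and its product quenches rhodamine fluorescence; 0% = enzyme reaction without inhibitor and -100% = no enzyme wells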
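Fluorescence-quenching assay with 15 nM Sfp, 5 uM rhodamine-CoA and 12.5 uM BHQ-2-labelled ybbR peptide in pH 7.6 Hepes/MgCl2 buffer. Enzyme was pre-incubated with compound for 15 min at room temperature. Rate was taken from the 30-min fluorescence change (525/598 nm).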
L3MBTL1 inh: L3MBTL1 (human) inhibition; Q9Y468; AlphaScreen L3MBTL1–H3K9me1 peptide binding; Potency, µM (top dose mostly 57.1 µM), for inactives: top-dose activity, negative = inhibition, usual class: inhibitors; 0.66% of 230,000 active; also: % is scaled to controls: 0 for no effect and ±100 for the full control effect; nearly all actives have a fitted effect of over 60% in size
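L3MBTL1 50 nM + b-AHA-H3(1-15)K9me1 75 nM, 30 min RT; compound added, 30 min RT; streptavidin donor/Ni-chelate acceptor beads 10 ug/mL each final, 30 min RT dark; AlphaScreen read.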
BAZ2B inh: blocks human BAZ2B; Potency, µM (highest dose often 114 µM), for inactives: at the highest dose activity change, negative = inhibition, actives largely listed as inhibitors; AlphaScreen BAZ2B-H3K14Ac peptide displacement; AID 504333; 4.4% of 360,000 active; Q9UIF8; also: % is scaled to controls: 0 for no effect and ±100 for the full control effect; nearly all actives have a fitted effect of over 60% in size
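Complex of BAZ2B and biotin-H3K14Ac (50 nM apiece) forms over 30 min at RT, then faces library compounds up to 110 uM for another 30 min; AlphaScreen beads added, 20 min dark incubation, luminescence read.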
JMJD2A Tudor inh: inhibitors of human JMJD2A Tudor domain; O75164; AlphaScreen JMJD2A-Tudor / H3K4me3 peptide binding; Potency, µM (titrated, usually from 114 µM), without a hit: at the highest dose activity change, negative = inhibition, usual class: inhibitors; 4.4% of 390,000 active; AID 504339; also: % is scaled to controls: 0 for no effect and ±100 for the full control effect; nearly all actives have a fitted effect of over 50% in size
HP1b binding inh: blocks HP1-beta chromodomain binding to methylated histone tails; 0.56% of 390,000 active; AlphaScreen HP1-beta / biotin-H3K9me3 peptide binding; P83916; Potency, µM (doses to about 114 µM), for inactives: at the highest dose activity change, negative = inhibition, most hits filed as inhibitors; also: nearly all actives have a fitted effect of over 70% in size
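Compound inhibition of the preformed complex between 50 nM HP1-beta and 50 nM biotinylated H3K9me3 peptide was read by AlphaScreen. Buffer was PBS pH 7.4 with 0.01% Tween-20. Incubations ran 30 min at room temperature, with 10 ug/mL donor/acceptor beads.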
G9a block: blocks human histone lysine methyltransferase G9a | Q96KQ7 | G9a H3K9 monomethylation, AlphaScreen, 2 h | Potency, µM (doses to about 102 µM), for inactives: at the top dose activity, negative = inhibition, most hits filed as inhibitors | 8.8% of 350,000 active; also: % is scaled to controls: 0 for no effect and ±100 for the full control effect; nearly all actives have a fitted effect of over 75% in size
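Enzyme 20 nM + cpd, 15 min RT; add b-H3K9 pep 500 nM / SAM 20 uM; 2 h RT; anti-H3K9me1 Ab 0.5 ug/mL + SA donor / anti-rabbit acceptor beads 20 ug/mL each, 10 min; AlphaScreen read.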
Active calls of the source: *; ? = inconclusive; . = no result given; [ ] = remark or other dose. Only some compounds are listed: those with a hit (about 12% of all), similar ones and a draw of the others. Calls follow the shape of the dose curve; as a rule, active = well fitted curve in the direction sought with a large enough effect; inconclusive = small, poorly fitted or top-dose-only effect, or another doubt; inactive = no such curve, though single readings can be large; an effect the other way counts as inactive or inconclusive. Potency is read from the fitted curve at half-maximal effect.

SMILES | Sfp inh | L3MBTL1 inh | BAZ2B inh | JMJD2A Tudor inh | HP1b binding inh | G9a block
CCOCCCn1c(=N)c(C(N)=S)cc2c(=O)n3cccc(C)c3nc21 | -109% | -5% | ? | 79µM* | -23% | ?
N[C@@H](Cn1ccc(=O)n(Cc2ccccc2C(=O)O)c1=O)C(=O)O | 56µM* | . | . | . | . | .
O=Cc1ccc(C(=O)OCC(=O)N2CCCC2)cc1 | 5% | . | 11% | 5% | 29% | 18%
Nc1nc2cc(S(=O)(=O)NC3=NCCCCC3)ccc2s1 | ? | . | -21% | -22% | 30% | -21%[12.7 µM]
CC(C)(O)[C@H]1Cc2cc3ccc(=O)oc3cc2O1 | 12% | . | 15% | -1% | 21% | -7%[2.33 µM]
COC(=O)CN1C(=O)[C@@H]2[C@H](C1=O)[C@@H]1CC(C(=O)OC)=C[C@@H](C(=O)OC)C3C1=C(C(=O)[C@]3(C)NC(=O)c1ccccc1)[C@@H]2C (stereo not given in full) | -3% | . | . | -13% | 30% | .
CCc1nn2c(=O)cc(COc3ccc(/C=C(\C#N)C(=O)Nc4ccc(C)cc4)cc3)nc2s1 | . | . | -2% | -14% | 37% | -3%[59 µM]
Cc1cccc2sc(N(CCCN(C)C)C(=O)COc3ccc(Cl)cc3)nc12 | ? | . | . | -26% | 10% | 50µM*
c1csc(CNc2nc3ccccc3n2CCN2CCOCC2)c1 | -8% | . | 11% | -4% | 25% | ?
CCOc1ccc(NC(=O)c2cc(S(=O)(=O)N3CCc4ccccc43)ccc2F)cc1 | . | . | -5% | -9% | 19% | 5%[59 µM]
Cn1c(N)nc2ccccc2c1=O | 14% | 4% | -3% | -4% | 26% | -4%
CN(C)S(=O)(=O)c1cccc(N=c2scc(-c3ccc4c(c3)NC(=O)CO4)n2CC2CCCO2)c1 (stereo not given) | -17% | . | 50µM* | ? | ? | -43%[12.7 µM]
O=c1nc2n(c3sc4c(c13)CCCC4)C(CBr)CS2 (stereo not given) | -10% | -3% | -2% | -14% | 23% | 50µM*
COc1ccc(S(=O)(=O)n2oc(=O)cc2-c2ccccc2)cc1 | 2% | . | 56µM* | -15% | 13% | 40µM*
Cc1ccc2c(c1)/C(=C/c1ccccc1)C(=O)N2 | -9% | . | ? | ? | -8% | 13%
CCOC(=O)c1cc2c(=O)n3ccccc3nc2n(CC2CCCO2)c1=NC(=O)c1ccccc1C (stereo not given) | . | . | 0% | -13% | 15% | 6%[59 µM]
Cc1cc(N2C(=O)C(O)=C(C(=O)c3ccco3)C2c2ccc([N+](=O)[O-])cc2)no1 (stereo not given) | 1% | . | ? | -14% | 3% | 89µM*
Cc1ccc(S(=O)(=O)NCc2nc3cccnc3n2Cc2ccccc2Cl)c(C)c1 | . | . | -17% | -6% | 26%[57 µM] | 34%[59 µM]
O=C(O)CC(CCc1ccccc1)OC1OC(CO)C(O)C(O)C1O (stereo not given) | -8% | . | ? | 8.9µM* | ? | ?
COc1ccc(OC)c(NC(=O)CSc2nccn2Cc2ccco2)c1 | 13% | . | -36% | -33% | -3% | 50µM*
COc1ccc(C(=O)N2CCCC2)cc1 | 0% | 0% | -3% | -8% | 12% | ?
Cc1cccc(Nc2nc(N)nc(CN3CCN(Cc4ccc5c(c4)OCO5)CC3)n2)c1 | 3% | -12% | ? | 50µM* | -7% | 3%[59 µM]
CN1CCN(C(c2ccc(C(F)(F)F)cc2)c2ccc3cccnc3c2O)CC1 (stereo not given) | -2% | . | 40µM* | 56µM* | ? | 7.9µM*
O=C1C(=O)N(CCc2c[nH]c3ccccc23)C(c2cccnc2)/C1=C(/O)c1ccccc1 (stereo not given) | 24% | -3% | -22% | . | . | 50µM*
Cc1ccc(C(=O)Nc2nc(-c3ccccn3)cs2)s1 | . | ? | 20µM* | 56µM* | 27% | -2%[2.33 µM]
SMILES | Sfp inh | L3MBTL1 inh | BAZ2B inh | JMJD2A Tudor inh | HP1b binding inh | G9a block
Cc1ccc(C(C(=O)NC(C)(C)C)N(Cc2ccco2)C(=O)Cn2nnc(-c3cccs3)n2)cc1 (stereo not given) | 5% | -4% | 9% | -12%[57.1 µM] | 37% | 5%[59 µM]
COC(=O)c1ccc(NC(=S)NC2CCCCC2)cc1 | 6% | -2% | -2% | -11% | 23% | .
CC(C)CC(NS(=O)(=O)OCC(Cl)(Cl)Cl)c1ccccc1 (stereo not given) | 16% | 16% | 4% | 40µM* | -9% | -16%
O=C(NNC(=O)c1ccccc1Br)c1ccc2nc[nH]c2c1 | 12% | . | 50µM* | ? | -7% | .
C=CCc1cccc(OC)c1OCCOCCNCCO | -14% | . | 56µM* | 5.6µM* | -28% | 11µM*
Cc1cc(Cl)cc(Cl)c1OCCOCCN(C)C | -20% | 4% | ? | 6.3µM* | ? | 11µM*
O=C(NCc1cccc(Cl)c1)c1ccc(CS(=O)Cc2ccccc2Cl)o1 (stereo not given) | 9% | . | -20% | -26% | 39% | 18%
Cc1cc([N+](=O)[O-])cc2c1NCC1CC=CC21 (stereo not given) | 5% | -7% | ? | -32% | 7% | ?
CC(C)c1nc2ccc(C(=O)NCc3ccc(F)cc3)cc2o1 | . | . | 2% | -12% | 1%[57 µM] | 2%[59 µM]
C/C(=N\NC(=O)CSc1nc2ccccc2o1)c1cccc(O)c1 | -11% | . | -5% | -21% | 18%[57 µM] | -5%
CCNc1nc(C#N)nc2c1ncn2-c1cccc(Cl)c1 | . | . | . | -1% | . | .
Cc1cc(C(=O)CSc2nc3ccccc3[nH]2)c(C)n1Cc1ccco1 | -10% | -5% | ? | ? | -14% | 14µM*
COc1ccc(-c2cnnc(N/N=C/c3ccc(O)c(O)c3)n2)cc1 | -25% | ? | 45µM* | 40µM* | -33% | -8%
Oc1ccc(/C=N/N2CCN(C3c4ccccc4-c4ccccc43)CC2)cc1 | 12% | -18% | -15% | -19% | 12% | -5%
O=C(COc1ccc(Cl)cc1)NCCc1csc(-c2ccc(F)cc2)n1 | . | . | 1% | -12% | 18%[57 µM] | -5%[59 µM]
CSCC[C@H](NC(=O)[C@H](CC(C)C)NC(=O)CNC(=O)[C@@H]1CCCN1C(=O)[C@H](Cc1ccccc1)NC(=O)[C@H](Cc1ccccc1)NC(=O)[C@H](CC(=O)O)NC(=O)[C@H](Cc1cnc[nH]1)NC(=O)[C@H](CCSC)NC(=O)[C@@H](N)CC(=O)O)C(N)=O | 6% | . | . | . | . | .
CCN(CC)CCNC(=O)COc1ccc(Cl)cc1 | -25% | . | . | . | . | 3%[12.7 µM]
C=CCOc1cccc(C2C(C(=O)c3ccc(C)o3)=C(O)C(=O)N2CCN(C)C)c1 (stereo not given) | 6% | 4% | -26% | ? | 55% | 45µM*
CCCn1c(CCc2ccccc2)nnc1SCC(=O)N1CCCC1 | 14% | -3% | -10% | -20% | 37% | -33%[59 µM]
